HSF1 inhib: HSF1 inhibitors in luciferase reporter cells, primary screen, cell-based, NIH3T3, luminescence; NIH3T3-HGL HSE-luciferase, MG132-induced, luminescence 8 h; active compounds read low; activity change, negative = inhibition, % at 7.5 µM (by protocol); 0.77% of 300,000 active; AID 2098, 2009;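 active = more than half of replicate wells show activity change below -50%, luminescence cut by over half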;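 note: luciferase reports HSF-1 transcriptional activity via heat shock element; 0% = median of DMSO wells and -100% = zero luminescence signal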
p-CIP stab down: p/CIP-EGFP fusion destabilizers, primary screen, fluorescence, F442A cells. decrease of EGFP signal, % at 10 µM. 0.01% of 290,000 active. 16 h. AID 1984, 2009;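 active = EGFP signal decrease of at least 30% at 10 µM or well 3 SD below plate mean, unless failing retest; inactive = the rest, including hits failing retest or dose response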
HSF-1 act: HSF-1 activators, primary screen, NIH3T3-HGL cells, MG132 stress, luminescence, single point | AID 504408, 2011 | activation, % at 9 µM | NIH3T3-HGL HSF-1 luciferase reporter, 8 h; 100% = twice DMSO control signal | 1.7% of 300,000 active;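 active = mean replicate activation of at least 50% with a set share of replicates each reaching 50%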;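 note: 0% = median of the neutral control wells and 100% = twice that signal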
NALP1 yeast inh: NALP1 inflammasome inhibitors in reconstituted yeast, colorimetric, S. cerevisiae, triplicate retest. S. cerevisiae NALP1/ASC/caspase-1 growth, X-gal OD620, 72 h. inhibition, % at 10 µM. 0.61% of 280,000 active. AID 2071, 2009; in the data active = inhibition mostly above about 24%, no sharp cut-off; inactive = mostly below about 32%
Hsp70 act: Hsp70 transcriptional activators, primary screen, cell-based, HeLa, Hsp70 promoter luciferase, luminescence, 10 µM; 0.04% of 200,000 active; HeLa Hsp70 promoter luciferase reporter; scaled: vehicle 0, proteasome-inhibitor control 100%; activation, % at 10 µM; AID 1203, 2008;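 active = activation above the mean across all tested compounds plus 3 SD, cutoff set per campaign, cut at about 5.5% in these data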;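 note: 100% = MG132 at 30 µM as the positive control and 0% = DMSO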
HSP90 refold inh: HSP90 inhibitors, primary screen, cell lysate, luminescence | Heat shock protein HSP 90 (rabbit reticulocyte lysate; luciferase refolding) | Rabbit reticulocyte lysate, luciferase refolding luminescence, 3 h | inhibition, % at 5.6 µM | 0.91% of 290,000 active | AID 1789, 2009;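 active = inhibition above the screen-wide mean plus 3 SD, computed separately per campaign, cut at about 16% in these data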;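 note: 0% = DMSO wells and 100% = 60 µM geldanamycin wells; inhibitors lower the luminescence because luciferase stays unfolded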
* hit, by the source's call; · = not tested or not shown. Only some compounds are listed: those with a hit (about 3.8% of all), similar ones and a draw of the others.

SMILES	HSF1 inhib	p-CIP stab down	HSF-1 act	NALP1 yeast inh	Hsp70 act	HSP90 refold inh
O=C(NCc1ccccc1)c1cccc(COc2ccccc2Cl)c1	-37.9	4.9	-52.0	10.9	-0.3	16.7*
Cc1ccc(C(=O)N2CCN(c3ccccc3Cl)CC2)cc1[N+](=O)[O-]	3.0	-1.3	6.7	38.3*	0.0	1.2
CCOc1cc(Cl)c(S(=O)(=O)NCc2cccnc2)cc1Cl	0.3	8.2	-0.4	7.8	·	1.3
CC(C)COc1ccc(C(=O)CCN2CCCCC2)cc1	0.0	-11.4	16.3	14.7	-0.2	1.7
C/C(N)=C(/C#N)C(=O)CSc1nnc(Nc2ccccc2C)s1	38.4	-19.7	70.9*	10.0	-0.2	-0.4
O=C(CCS(=O)(=O)c1ccc(Br)cc1)N1CCCCCC1	-3.3	4.9	13.6	1.3	·	-3.1
Cc1ccc2c(c1)c1c(n2CC(O)CN2CCOCC2)CCCC1 (configuration not stated)	-69.7*	-13.0	-75.8	8.9	·	-4.0
Cc1cc(OC(=O)c2ccc(F)cc2)c([N+](=O)[O-])c(=O)[nH]1	9.9	3.3	12.4	19.8	·	-1.9
N=C1S/C(=C\c2ccco2)C(=O)N1c1nccs1	112.9	7.4	97.8*	-11.1	0.2	2.2
O=C(CNC(=O)C1CCCCC1)NC1=NCCS1	-88.3*	-2.5	-90.3	-16.3	-0.4	-1.4
CC1CCN(c2nc(CN3CCCCC3)nc3scc(-c4ccccc4)c23)CC1	-2.4	-12.6	8.4	50.2*	-0.2	0.0
CSc1ncccc1C(=O)OCc1ccccc1	27.6	-17.2	57.7*	14.5	-0.2	1.9
O=C(c1cccc(S(=O)(=O)N2CCc3ccccc32)c1)N1CCCC(C(F)(F)F)C1 (configuration not stated)	10.6	·	5.1	·	·	·
C=CCn1c(O)c(N=NC(=S)Nc2ccc(OC)c(Cl)c2)c2ccccc21	6.9	5.8	54.6*	6.9	0.3	-2.7
Cc1ccc(C(=O)N2CCN(c3ccccn3)CC2)cc1[N+](=O)[O-]	-15.8	29.8	-34.1	0.7	-0.1	3.1
Cc1ccc(SCCN2CCN(C)CC2)cc1	17.8	-7.9	57.9*	0.8	·	-4.6
CC(NC(=O)/C=C/c1ccco1)c1nc2ccccc2n1Cc1cccc(Cl)c1 (configuration not stated)	37.7	-7.8	70.3*	-9.1	-0.3	5.5
O=C(N/N=C/c1ccc(-c2cccc([N+](=O)[O-])c2)o1)c1ccccc1O	25.0	-2.9	57.6*	-7.7	-0.1	1.2
CC1=NCCN1CCNC(=O)Nc1ccc(C(C)(C)C)cc1	-6.3	-1.8	9.0	0.2	·	-0.2
CCOC(=O)c1c(C)[nH]c(C)c1C(=O)COc1ncnc2ccccc12	·	4.4	·	4.8	0.1	0.9
CN(CC(=O)NCc1cccnc1)S(=O)(=O)c1ccc2c(c1)c(=O)n(C)c(=O)n2C	-85.5*	-0.9	-88.9	43.5*	-0.1	-1.1
Cc1cnn(C(=O)c2cc(-c3ccccn3)nc3ccc(Cl)cc23)c1	0.0	5.2	-2.2	41.4*	-0.5	5.7
Cc1cc(C)cc(C(=O)Nc2cccnc2Cl)c1	4.8	-8.2	14.5	-13.6	·	0.6
CCCc1[nH]nc2c1C1(CCN(C(=O)OCc3ccccc3)CC1)C(C#N)=C(N)O2	0.2	-19.0	13.0	3.9	-0.4	1.5
COc1cc(COc2ccc(-c3nnco3)cc2)ccc1OC(F)F	3.2	2.9	-0.3	18.4	·	4.1
SMILES	HSF1 inhib	p-CIP stab down	HSF-1 act	NALP1 yeast inh	Hsp70 act	HSP90 refold inh
COc1ccc(Cn2c(SC)nc3ccccc32)cc1[N+](=O)[O-]	-61.2*	-6.0	-69.5	5.1	-0.1	0.4
Cc1cc(Sc2nnc(N)s2)c2ccccc2n1	108.3	-29.3	136.0*	31.5	·	4.9
COc1ccc(CCNC(=O)CNCC(c2ccccc2)N(C)C)cc1OC (configuration not stated)	-1.6	0.9	34.4	10.5	·	7.2
OCCC1CN(CC2CC2)CCN1Cc1ccc(F)c(F)c1 (configuration not stated)	0.7	1.2	-4.6	9.1	·	-4.9
Cc1ccc(NC(=O)CSc2n[nH]c(-c3cccnc3)n2)c(Br)c1	2.9	21.3	5.2	-14.3	·	-1.8
CCCCOc1ccc(S(=O)(=O)N2CCCCCC2)cc1	37.4	-5.1	66.0*	9.8	-0.1	-1.8
CCc1ccc(-c2cc3c(=O)n(CC(=O)NCCCN4CCN(C)CC4)ncn3n2)cc1	-23.8	-13.4	-10.6	25.8	·	9.7
COc1ccc(Cl)cc1NC(=O)CNc1ccccc1N1CCOCC1	26.1	5.1	43.7	13.3	-0.3	3.7
COc1cc(O)c(C(CC(=O)N2CCOCC2)c2cc(OC)c(OC)c(OC)c2)c(OC)c1 (configuration not stated)	2.6	-6.4	-4.8	-13.7	·	·
COc1ccccc1/C=C1\CCCC2=C1Nc1nnnn1C2c1ccccc1OC (configuration not stated)	·	-2.9	·	33.3	-0.1	0.0
COc1ccc(OC)c(C(C[N+](=O)[O-])c2c(C)cc3ccccn23)c1 (configuration not stated)	88.3	1.5	112.1*	27.4	·	-1.1
Cc1ccc(CNC(=O)CN2CCC(C(N)=O)CC2)cc1	-11.4	-9.8	-1.4	-12.3	-0.3	0.8
Cc1ccnc(SCC(=O)NC2CC2)n1	-3.9	3.9	-12.8	24.0	·	1.0
C#CCNC(=O)C1=C[C@@H](C(C)(C)C)C[C@@H](OCc2ccc(CO)cc2)O1	-0.1	-4.6	-5.0	29.7*	-0.2	8.5
CC(=O)Nc1ccc(S(=O)(=O)N2CCN=C2c2ccccc2)cc1	1.0	4.8	-2.6	9.1	·	-3.8
CC1Cc2ccccc2N1C(=O)COC(=O)c1ccc(S(=O)(=O)N(C)C)cc1 (configuration not stated)	-77.5*	-18.2	-81.9	-1.9	-0.3	-2.7
COc1c2ccccc2c(OC)c2ccccc12	-5.4	-5.3	-11.6	38.6	-0.2	1.3
CNc1nc(SC(C)C(=O)Nc2ccc(Cl)c(Cl)c2)nc(N2CCOCC2)n1 (configuration not stated)	12.2	0.0	68.2*	-3.7	-0.2	-1.2
CC1c2ccsc2CCN1C(=O)NC(=O)c1ccc(Cl)cc1 (configuration not stated)	21.1	-12.8	71.5*	10.8	·	-1.9
COC(=O)Cn1c2ccc(OC)cc2c2nc(C)sc21	33.0	2.9	88.0*	10.9	·	1.9
CC1Cc2cc(S(=O)(=O)N3CCC(C(=O)NCc4ccco4)CC3)ccc2N1C(=O)C1CCC1 (configuration not stated)	0.6	-0.3	-3.6	-1.8	·	0.0
O=C(C1=C[C@H](c2ccc(Br)cc2)C[C@H](OCCCCO)O1)N1CCN(Cc2ccc3c(c2)OCO3)CC1	-53.7*	6.3	-62.2	12.2	0.1	0.5
COc1ccc(-c2cn3cccc(C)c3n2)cc1F	22.8	-3.8	41.5	22.3	-0.3	1.4

Source: PubChem
